Laboratory results: publication PMC7862700, “An all-to-all approach to the identification of sequence-specific readers for epigenetic DNA modifications on cytosine”

Assays:
Test in all cases: DAPPL (digital affinity profiling via proximity ligation, sequencing); 10 mM Tris-HCl pH 7.5, 50 mM NaCl, 1 mM DTT, 4% glycerol, room temperature, 30 min; GST-TFs on glutathione beads, 16-mer random dsDNA library, 0.1% formaldehyde crosslink after washing; high values mean tight binding
Settings in all cases: protein: recombinant; tags: N-terminal GST; dsDNA, one strand shown
[1] = target: T1, ERF (Homo sapiens, UniProt P50548 1-548)
T1 sequence: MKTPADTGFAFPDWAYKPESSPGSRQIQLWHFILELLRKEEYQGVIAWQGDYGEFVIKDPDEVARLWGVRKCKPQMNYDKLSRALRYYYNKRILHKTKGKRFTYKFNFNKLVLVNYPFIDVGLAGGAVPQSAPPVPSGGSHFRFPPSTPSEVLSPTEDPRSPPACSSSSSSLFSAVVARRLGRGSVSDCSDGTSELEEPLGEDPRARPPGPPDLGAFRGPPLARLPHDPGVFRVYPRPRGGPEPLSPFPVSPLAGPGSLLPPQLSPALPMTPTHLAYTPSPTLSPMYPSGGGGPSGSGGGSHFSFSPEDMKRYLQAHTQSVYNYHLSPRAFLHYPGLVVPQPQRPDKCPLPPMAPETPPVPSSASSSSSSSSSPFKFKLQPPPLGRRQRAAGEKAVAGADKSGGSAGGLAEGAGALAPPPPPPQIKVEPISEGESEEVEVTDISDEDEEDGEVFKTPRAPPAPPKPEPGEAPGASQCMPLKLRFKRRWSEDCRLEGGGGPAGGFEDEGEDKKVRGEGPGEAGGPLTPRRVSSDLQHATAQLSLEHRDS
In short: (§1)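 Each value of binding signal is a hexamer's read frequency for a factor divided by the same hexamer's frequency in the tag-only sample. Barcoded, bead-captured GST fusions of human transcription factors made in yeast were pooled with that sample and incubated with 200 nmole of a random double-stranded 16-mer DNA library in Tris/NaCl/DTT/glycerol buffer at room temperature for 30 min. Washing, 0.1% formaldehyde crosslinking, proximity ligation, PCR and Illumina NextSeq500 sequencing followed.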

[2] = target: T2, ETV3L (Homo sapiens, UniProt Q6ZN32 1-361)
T2 sequence: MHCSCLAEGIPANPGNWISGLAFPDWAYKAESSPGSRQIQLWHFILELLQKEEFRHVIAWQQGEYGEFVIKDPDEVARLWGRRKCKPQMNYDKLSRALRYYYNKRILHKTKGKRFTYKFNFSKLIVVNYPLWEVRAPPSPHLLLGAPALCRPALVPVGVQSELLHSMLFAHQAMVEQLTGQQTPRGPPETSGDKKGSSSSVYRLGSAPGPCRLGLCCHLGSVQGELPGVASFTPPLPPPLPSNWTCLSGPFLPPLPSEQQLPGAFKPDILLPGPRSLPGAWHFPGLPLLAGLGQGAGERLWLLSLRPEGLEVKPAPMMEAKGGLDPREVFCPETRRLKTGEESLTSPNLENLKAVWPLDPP
In short: as §1

[3] = target: T3, ETS2 (Homo sapiens, UniProt P15036 1-469)
T3 sequence: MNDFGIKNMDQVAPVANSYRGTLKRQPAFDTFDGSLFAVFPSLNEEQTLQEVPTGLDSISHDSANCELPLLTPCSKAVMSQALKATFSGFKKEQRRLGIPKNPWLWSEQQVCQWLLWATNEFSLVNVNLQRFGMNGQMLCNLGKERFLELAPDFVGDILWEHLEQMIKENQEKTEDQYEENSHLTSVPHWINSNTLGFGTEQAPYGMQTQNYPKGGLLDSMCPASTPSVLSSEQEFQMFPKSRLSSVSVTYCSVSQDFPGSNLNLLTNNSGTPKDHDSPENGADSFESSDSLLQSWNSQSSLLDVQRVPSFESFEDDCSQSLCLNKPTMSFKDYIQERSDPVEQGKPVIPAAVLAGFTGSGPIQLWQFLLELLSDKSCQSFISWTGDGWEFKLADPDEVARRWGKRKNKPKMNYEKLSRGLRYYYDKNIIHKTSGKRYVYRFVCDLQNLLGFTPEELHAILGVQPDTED
In short: as §1

[4] = target: T4, SPDEF (Homo sapiens, UniProt O95238 1-335)
T4 sequence: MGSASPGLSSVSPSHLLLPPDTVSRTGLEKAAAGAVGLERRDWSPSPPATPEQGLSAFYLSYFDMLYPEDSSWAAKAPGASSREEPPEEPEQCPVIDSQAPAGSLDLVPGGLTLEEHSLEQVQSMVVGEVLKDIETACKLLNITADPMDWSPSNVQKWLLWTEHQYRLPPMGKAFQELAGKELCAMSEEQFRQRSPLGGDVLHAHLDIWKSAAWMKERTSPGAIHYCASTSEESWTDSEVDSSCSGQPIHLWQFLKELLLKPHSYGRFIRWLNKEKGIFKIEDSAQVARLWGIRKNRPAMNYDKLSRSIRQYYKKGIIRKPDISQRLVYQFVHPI
In short: as §1

[5] = target: T5, ETV7 (Homo sapiens, UniProt Q9Y603 1-341)
T5 sequence: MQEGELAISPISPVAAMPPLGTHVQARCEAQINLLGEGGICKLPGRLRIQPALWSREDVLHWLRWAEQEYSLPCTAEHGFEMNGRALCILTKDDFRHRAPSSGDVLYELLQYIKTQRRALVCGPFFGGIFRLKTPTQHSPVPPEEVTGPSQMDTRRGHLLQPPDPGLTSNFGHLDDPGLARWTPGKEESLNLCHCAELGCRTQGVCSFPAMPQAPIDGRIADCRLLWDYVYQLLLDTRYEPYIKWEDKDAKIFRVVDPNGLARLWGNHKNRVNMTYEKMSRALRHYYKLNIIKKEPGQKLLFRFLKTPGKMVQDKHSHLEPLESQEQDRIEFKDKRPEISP
In short: as §1

[6] = target: T6, ELF5 (Homo sapiens, UniProt Q9UKW6-2 1-255)
T6 sequence: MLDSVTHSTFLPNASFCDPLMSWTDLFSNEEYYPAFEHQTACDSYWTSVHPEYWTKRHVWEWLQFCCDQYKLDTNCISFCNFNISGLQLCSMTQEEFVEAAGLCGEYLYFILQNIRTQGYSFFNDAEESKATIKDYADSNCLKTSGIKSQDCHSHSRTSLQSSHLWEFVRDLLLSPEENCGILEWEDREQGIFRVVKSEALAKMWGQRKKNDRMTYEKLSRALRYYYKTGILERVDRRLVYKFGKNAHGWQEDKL
In short: as §1

[7] = target: T7, ETV3 (Homo sapiens, UniProt P41162-2 1-143)
T7 sequence: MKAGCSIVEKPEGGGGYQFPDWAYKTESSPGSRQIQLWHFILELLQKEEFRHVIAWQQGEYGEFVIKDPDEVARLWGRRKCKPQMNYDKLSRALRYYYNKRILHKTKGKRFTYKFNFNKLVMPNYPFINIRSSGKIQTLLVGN
In short: as §1

[8] = target: ETV6 (Homo sapiens, UniProt P41212 1-452)
In short: as §1

ETV6, sequence (P41212 whole entry): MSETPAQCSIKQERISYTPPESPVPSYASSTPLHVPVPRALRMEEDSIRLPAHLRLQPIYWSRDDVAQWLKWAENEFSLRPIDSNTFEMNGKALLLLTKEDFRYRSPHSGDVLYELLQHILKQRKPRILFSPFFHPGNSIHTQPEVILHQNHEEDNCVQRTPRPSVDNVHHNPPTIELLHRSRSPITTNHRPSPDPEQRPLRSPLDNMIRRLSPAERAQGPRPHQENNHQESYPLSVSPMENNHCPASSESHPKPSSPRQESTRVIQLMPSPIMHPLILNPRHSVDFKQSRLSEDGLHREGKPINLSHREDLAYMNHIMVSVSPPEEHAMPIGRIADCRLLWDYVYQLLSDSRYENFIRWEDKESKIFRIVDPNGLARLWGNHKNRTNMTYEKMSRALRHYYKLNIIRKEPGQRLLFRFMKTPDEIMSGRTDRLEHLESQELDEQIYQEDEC

Sequence | binding signal [1] | binding signal [2] | binding signal [3] | binding signal [4] | binding signal [5] | binding signal [6] | binding signal [7] | binding signal [8]
GAATTT | 1.27 fold enrichment (6-mer frequency, TF over GST control) | 1.21 fold enrichment (6-mer frequency, TF over GST control) | 1.28 fold enrichment (6-mer frequency, TF over GST control) | 1.23 fold enrichment (6-mer frequency, TF over GST control) | 1.29 fold enrichment (6-mer frequency, TF over GST control) | 1.3 fold enrichment (6-mer frequency, TF over GST control) | 1.29 fold enrichment (6-mer frequency, TF over GST control) | 1.2 fold enrichment (6-mer frequency, TF over GST control)
CACAAG | 1.13 fold enrichment (6-mer frequency, TF over GST control) | 1.16 fold enrichment (6-mer frequency, TF over GST control) | 1.22 fold enrichment (6-mer frequency, TF over GST control) | 1.07 fold enrichment (6-mer frequency, TF over GST control) | 1.05 fold enrichment (6-mer frequency, TF over GST control) | 1.11 fold enrichment (6-mer frequency, TF over GST control) | 1.16 fold enrichment (6-mer frequency, TF over GST control) | 1.14 fold enrichment (6-mer frequency, TF over GST control)
ATTTGC | 1.32 fold enrichment (6-mer frequency, TF over GST control) | 1.26 fold enrichment (6-mer frequency, TF over GST control) | 1.28 fold enrichment (6-mer frequency, TF over GST control) | 1.27 fold enrichment (6-mer frequency, TF over GST control) | 1.43 fold enrichment (6-mer frequency, TF over GST control) | 1.25 fold enrichment (6-mer frequency, TF over GST control) | 1.37 fold enrichment (6-mer frequency, TF over GST control) | 1.27 fold enrichment (6-mer frequency, TF over GST control)
ACTTGC | 1.3 fold enrichment (6-mer frequency, TF over GST control) | 1.48 fold enrichment (6-mer frequency, TF over GST control) | 1.32 fold enrichment (6-mer frequency, TF over GST control) | 1.44 fold enrichment (6-mer frequency, TF over GST control) | 1.37 fold enrichment (6-mer frequency, TF over GST control) | 1.47 fold enrichment (6-mer frequency, TF over GST control) | 1.49 fold enrichment (6-mer frequency, TF over GST control) | 1.52 fold enrichment (6-mer frequency, TF over GST control)
TCTCAG | 1.26 fold enrichment (6-mer frequency, TF over GST control) | 1.26 fold enrichment (6-mer frequency, TF over GST control) | 1.37 fold enrichment (6-mer frequency, TF over GST control) | 1.33 fold enrichment (6-mer frequency, TF over GST control) | 1.26 fold enrichment (6-mer frequency, TF over GST control) | 1.31 fold enrichment (6-mer frequency, TF over GST control) | 1.43 fold enrichment (6-mer frequency, TF over GST control) | 1.34 fold enrichment (6-mer frequency, TF over GST control)
CTCTAG | 1.31 fold enrichment (6-mer frequency, TF over GST control) | 1.28 fold enrichment (6-mer frequency, TF over GST control) | 1.26 fold enrichment (6-mer frequency, TF over GST control) | 1.24 fold enrichment (6-mer frequency, TF over GST control) | 1.27 fold enrichment (6-mer frequency, TF over GST control) | 1.22 fold enrichment (6-mer frequency, TF over GST control) | 1.4 fold enrichment (6-mer frequency, TF over GST control) | 1.34 fold enrichment (6-mer frequency, TF over GST control)
CCCGCT | 1.37 fold enrichment (6-mer frequency, TF over GST control) | 1.47 fold enrichment (6-mer frequency, TF over GST control) | 1.22 fold enrichment (6-mer frequency, TF over GST control) | 1.32 fold enrichment (6-mer frequency, TF over GST control) | 1.36 fold enrichment (6-mer frequency, TF over GST control) | 1.39 fold enrichment (6-mer frequency, TF over GST control) | 1.36 fold enrichment (6-mer frequency, TF over GST control) | 1.38 fold enrichment (6-mer frequency, TF over GST control)
TAATTA | 1.24 fold enrichment (6-mer frequency, TF over GST control) | 1.23 fold enrichment (6-mer frequency, TF over GST control) | 1.34 fold enrichment (6-mer frequency, TF over GST control) | 1.24 fold enrichment (6-mer frequency, TF over GST control) | 1.35 fold enrichment (6-mer frequency, TF over GST control) | 1.2 fold enrichment (6-mer frequency, TF over GST control) | 1.19 fold enrichment (6-mer frequency, TF over GST control) | 1.36 fold enrichment (6-mer frequency, TF over GST control)
